# Only some compounds are listed: those with a hit (about 4.2% of all), similar ones and a draw of the others.
# Wnt bcat act: Wnt/beta-catenin pathway activation; activation, % at 9.35 µM; AID 743398; hit rate 1.2% among 300,000; Wnt/beta-catenin reporter cell assay, activator, plate reader; in the data active = activation above about 30%, passing the limit was not always enough;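 also: 0% = neutral control wells and 100% = positive control wells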
# esBAF inh: blocks esBAF chromatin remodeling in mouse ES cells | hit rate 2% among 350,000 | reporter increase, % at 12.5 µM | AID 602393 | Bmi1-luciferase knock-in reporter, 24 h; 100% = twice the neutral-well signal; in the data active = activation above about 40%;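 also: 0% = median of the plate's neutral control wells and 100% = double that signal; a rise in the Bmi1 reporter signal indicates esBAF inhibition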
# hgDAF-12 ag: agonists of H. glycines DAF-12 nuclear receptor; hit rate 1.8% among 370,000; AID 687014; HEK293 GAL4-hgDAF12 UAS-luciferase reporter, agonist luminescence; normalized to butyrate control; activation, % at 6.8 µM;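 active = activation above a cutoff set at the mean of all screened compounds plus 3 SD, cut at about 10% in these data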;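 also: 0% = DMSO wells and 100% = sodium butyrate wells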
# DAX1 inh: DAX1 (NR0B1) inhibition, primary screen | HEK293T StAR-luciferase reporter, SF-1/DAX-1 repression relief | inhibition, % at 6.8 µM | hit rate 1.1% among 370,000 | AID 652010;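 active = inhibition above the mean over all tested compounds plus 3 SD, cut at about 3.6% in these data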;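 also: 0% = DAX-1 cells with DMSO and 100% = cells lacking DAX-1 with DMSO; higher inhibition means more luminescence from relief of DAX-1 repression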
# ssDAF-12 act: S. stercoralis DAF-12 activation, primary screen | HEK293 ssDAF-12/GRIP1 lit1-tk-luc reporter, luminescence; % of 3 µM dafachronic acid response | activation, % at 6.8 µM | hit rate 1% among 370,000 | AID 652126;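 active = activation above the mean over all tested compounds plus 3 SD, cut at about 0.9% in these data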;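 also: 0% = DMSO-only wells and 100% = 3 µM delta7-dafachronic acid wells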
# hcDAF-12 act: H. contortus DAF-12 activation, primary screen; HEK293 hcDAF-12 lit1-tk-luc reporter, luminescence; 0% DMSO, 100% Δ7-dafachronic acid; activation, % at 6.8 µM; hit rate 1.4% among 370,000; AID 652067;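 active = activation above the mean of all tested compounds plus 3 SD, cut at about 5.5% in these data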;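 also: 100% = response to 3 µM Δ7-dafachronic acid high control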
# hgDAF12 conf: confirmation of H. glycines DAF-12 agonists; shares compounds with hgDAF-12 ag; AID 743050; activation, % at 6.8 µM; hit rate 80% among 3,300; HEK293 GAL4-hgDAF12 luciferase reporter, agonist mode; percent of butyrate response;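 active = mean activation over triplicate wells above the hit cutoff derived from the earlier primary screen, cut at about 11% in these data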;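 also: 0% = DMSO low control and 100% = 2 mM sodium butyrate high control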
# LXR ag 2: activates human LXR-beta, counter-screen for DAF-12 agonists; activation, % at 6.8 µM; shares compounds with hgDAF-12 ag; HEK293 Gal4-LXR luciferase reporter, 24 h; AID 743051; 3,300 tested, under 10 active;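 active = mean activation of the triplicate above a set limit carried over from the primary screen, none filed active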
# Target sequence (P55055 whole entry, looked up, the tested form may be a part): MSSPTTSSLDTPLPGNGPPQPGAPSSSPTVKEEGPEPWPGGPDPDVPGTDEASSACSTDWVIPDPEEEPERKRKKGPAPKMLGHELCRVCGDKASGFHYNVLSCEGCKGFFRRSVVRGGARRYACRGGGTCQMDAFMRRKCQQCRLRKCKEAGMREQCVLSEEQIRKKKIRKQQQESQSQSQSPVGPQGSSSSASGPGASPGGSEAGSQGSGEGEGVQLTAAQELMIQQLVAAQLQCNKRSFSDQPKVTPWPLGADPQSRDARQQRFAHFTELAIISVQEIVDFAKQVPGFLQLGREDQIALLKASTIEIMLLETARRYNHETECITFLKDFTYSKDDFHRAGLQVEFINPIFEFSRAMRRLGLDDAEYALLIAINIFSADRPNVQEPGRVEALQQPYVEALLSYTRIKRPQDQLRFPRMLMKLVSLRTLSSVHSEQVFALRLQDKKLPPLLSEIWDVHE
# Active calls of the source: *; / = no result shown.
SMILES,Wnt bcat act,esBAF inh,hgDAF-12 ag,DAX1 inh,ssDAF-12 act,hcDAF-12 act,hgDAF12 conf,LXR ag 2
O=C(NCC1CC1)Nc1cccc(Cl)c1,13.6,34.0,5.5,0.7,-0.5,0.9,/,/
CN(CC(=O)N1CCc2ccccc21)S(=O)(=O)c1cccs1,-1.6,39.6,13.4*,2.6,0.2,2.9,11.8*,0.6
Cc1ncoc1C(=O)N1CCc2c([nH]c3ccccc23)C1c1ccccc1F (stereo unspecified),3.5,4.5,16.1*,0.6,0.4,3.4,2.5,0.0
C[C@H]1CN([C@@H](C)CO)C(=O)c2cccc(N(C)C)c2O[C@H]1CN(C)C(=O)NC1CCCCC1,/,-3.1,/,/,/,/,/,/
CO[C@H]1CN(C)C(=O)c2ccc(NC(=O)C3CCC3)cc2OC[C@@H](C)N(Cc2ccncc2)C[C@H]1C,/,4.4,/,/,/,/,/,/

# Screening data: PubChem, several laboratories
